mHTT CaM bind: mutant huntingtin-calmodulin interaction inhibitors – biochemical, AlphaScreen, primary screen | P42858 | AlphaScreen His-mHTT/GST-CaM binding, luminescence | inhibition, % at 15 µM | actives 3.6% (n = 190,000) | AID 1671202, 2021
Pf apPOL block: Pf-apPOL inhibitors, biochemical, fluorescence; Plasmodium falciparum apicoplast DNA polymerase (apPOL); Recombinant Pf-apPOL, molecular beacon fluorescence, 1.5 h; inhibition, % at 10 µM; actives 0.25% (n = 210,000); AID 1794808, 2022
Hits are given with their value; - = inactive; . = no result given; ! = a repeat was not active. Rows were chosen to be rich in hits. Some 3.5% of all compounds tested hit in one or more screens of this group. No stated cut-off is given here; in the data, active means inhibition above about 50%; inactive means the rest.

SMILES	mHTT CaM bind	Pf apPOL block
Cn1ccc2c(-c3cccc4ccccc34)cc3c(c21)C1CCC3O1 (stereo not drawn)	-	-
O=C(NC1CC1)c1ccc(OCC2CCCN(C(=O)c3ccccc3F)C2)cc1 (stereo not drawn)	-	-
COC(=O)C(C)Oc1cc2c(-c3cc4ccccc4o3)cc(=O)oc2cc1C (stereo not drawn)	-	-
CCn1cc(CN2CCC(C(=O)NCc3cccc(OC)c3)CC2)c2ccccc21	-	-
Nc1nc[nH]c(=O)c1[N+](=O)[O-]	-	-
Cc1cc([N+](=O)[O-])c(C)cc1-c1ccc(/C=C/c2cc(C(F)(F)F)[nH]c(=O)n2)o1	95!	-
COc1cccc(NC(=O)N2CCC(N3CCN(Cc4ccccc4)C3=O)CC2)c1	-	-
O=S(=O)(Nc1ccc(Nc2ccccc2)cc1)c1ccccc1	88	-
COc1ccc(OC)c(CN2CCC(C(=O)NC(C)c3ccccc3)CC2)c1 (stereo not drawn)	-	-
Cc1ccc(C(=O)N2CCC(c3nc(C(=O)N4CCCCC4)c(C)o3)CC2)c(C)c1	-	-
Cc1ccc(C)c(CSc2nc(C3CCCCC3)c(C#N)c(=O)[nH]2)c1	.	73
O=C(NCc1ccco1)C1CCN(c2nc3ccc(-c4cccnc4)nc3s2)CC1	-	-
COc1cc(/C=C2\C(=O)Nc3ccc(Br)cc32)cc(Cl)c1O	100.0	-
CCC(=O)c1ccc(Oc2ncnc3sc(C)c(C)c23)cc1	-	-
Nc1ccc(-c2c3ccccc3nc3cc(N)ccc23)cc1	100	-
CCn1cc(CNC(=O)c2sc3cc([N+](=O)[O-])ccc3c2Cl)cn1	-	-
Cc1ccnc(Nc2nc(-c3cccs3)cs2)c1	-	-
COc1cccc(NS(=O)(=O)c2cccc3cccnc23)c1	-	-
Cc1c(Cl)cccc1NC(=O)CN1CCc2ccccc2C1C(=O)N1CCC(C)CC1 (stereo not drawn)	69	-
COc1ccc(-c2coc3c4c(ccc3c2=O)OCN(C2CC(C)(C)NC(C)(C)C2)C4)cc1OC	-	-
COc1ccc(C2C=C(c3ccc(F)cc3)Nc3nnnn32)c(OC)c1 (stereo not drawn)	-	-
Cc1sc2c(=O)n(C3CC3)cnc2c1C(=O)NCc1cccc(Cl)c1	-	-
CN1C(=O)C2CCCCN2c2ccc(C(=O)N3CCN(c4ccccn4)CC3)cc21 (stereo not drawn)	-	-
Cc1ccc(SC[C@H](c2ccccc2)N2CCN(CCc3ccccc3)CCC2=O)cc1	100	-
COc1cc(Br)cc2cc(C(=O)NCCO)c(=O)oc12	-	-
SMILES	mHTT CaM bind	Pf apPOL block
Cc1nc2sc(-c3ccc([N+](=O)[O-])cc3)c(-n3cccc3)c2c(C)c1Cl	-	-
CCCN1CCC(=O)N([C@H](COc2ccccc2)c2ccccc2)CC1	-	-
CC(=O)Nc1cccc2c(C(=O)NC(C)c3ccc(C)cc3C)ccnc12 (stereo not drawn)	-	-
CCC(=O)NCc1nc2c(n1C)CN(C(=O)c1ccccc1Br)CC2	-	-
CCOc1ccccc1N1CCN(Cc2ccc(OC)c(O)c2)CC1	-	-
Cc1nnc(NS(=O)(=O)Cc2ccccc2)s1	-	56
COc1ccc(C(O)c2nccn2C)cc1 (stereo not drawn)	-	52
O=c1[nH]nc(SCc2cccc(Oc3ccccc3)c2)c(=O)[nH]1	-	72
NC(N)=NN=C(/C=C/c1ccc([N+](=O)[O-])o1)/C=C/c1ccc([N+](=O)[O-])o1	100	.
O=C(NCc1ccccc1Cl)C1CCCN(c2cnc3nccnc3c2)C1 (stereo not drawn)	-	-
COc1ccc(N2C(=O)NC3CC2(C)Oc2c(OC)cccc23)c(OC)c1 (stereo not drawn)	-	-
COc1nccnc1NC1CCN(C(=O)c2ccc(C)s2)CC1	-	-
COc1ccc(OC)c(Nc2ncc3c(n2)CCN(Cc2cccc(F)c2F)C3)c1	-	-
CN1c2cc(C(=O)N3CCN(c4cccc(Cl)c4)CC3)ccc2C(=O)N2CCCCC21 (stereo not drawn)	97	-
COC1CCCCC1Nc1ccc2c(c1)CCC2 (stereo not drawn)	52.2	.
CN(C)c1ccc2nc3ccc(=O)cc-3sc2c1	59	.
NS(=O)(=O)c1ccc(N2CCOCC2)c([N+](=O)[O-])c1	.	-
COc1ccc2c(c1)NC(C)(C)C=C2C	-	.
CCn1c(CCNC(=O)c2ccccc2)nc2c(C)cccc2c1=O	-	-
Clc1ccc(-c2cnc3n2CCC3)cc1Cl	89	-
COCCN=C1Nc2ccccc2NC12CCCN(C(=O)Nc1ccc(OC)cc1C)C2 (stereo not drawn)	70	-
O=C(O)CCC1C(=O)CCC1(C(=O)O)c1ccccc1 (stereo not drawn)	-	-
CC1=Nc2c([nH]c3ccccc23)-c2cc(C)ccc2N1	70	-
CC1CC(=O)Nc2c1c(NC(=O)c1cc(-c3ccc(F)cc3)n[nH]1)nn2C (stereo not drawn)	-	-
COc1ccc(/C=C2\SC(=O)N(c3ccccc3)C2=O)cc1OC	-	-
SMILES	mHTT CaM bind	Pf apPOL block
Cc1cccc(NC(=O)Cn2ccc3sccc3c2=O)c1C	-	-
COc1ccc(N2C[C@H](Cc3ccccc3)[C@@H](CC(=O)Nc3ccccc3)C2=O)cc1	73.7	-
N#C/C(=C\c1cc2c(cc1Br)OCO2)c1nc2ccccc2[nH]1	-	-
OCCn1c(-c2ccc(I)cc2)csc1=Nc1cccc(Cl)c1	80.0	-
O=C1CCC[C@@H]2[C@H](Cc3ccccc3)[C@@H](O)C[C@@H]3CCN1[C@@H]32	-	-
O=C(Cc1ccccc1)Nc1ccc2oc(-c3ccccc3Br)nc2c1	-	-
CCOC(CNC(=O)c1ccc2c(c1)ncn2-c1ccc(C)c(Cl)c1)OCC	-	-
Cc1noc(C2CN(C(=O)Nc3ccc(F)c(Cl)c3)CC23CCOCC3)n1 (stereo not drawn)	-	-
COc1cc(C(CCN2CCCC(C)C2)c2c(OC)cc(OC)c3c2OC(=O)CC3c2ccc(N(C)C)cc2)cc(OC)c1OC (stereo not drawn)	93	-
O=C(Nc1nnc(C2CC(=O)N(c3ccc(F)cc3)C2)o1)c1cccc(F)c1 (stereo not drawn)	-	-
Cc1nc(-c2ccc(N3CCN(C(=O)c4cccc(F)c4)CC3)nc2)sc1C	-	-
CCOc1ccc(NS(=O)(=O)N2CCCCC2)cc1	-	-
CCNC(=O)N(C)CC(=O)N1N=C(c2ccccc2F)CC1c1ccccc1 (stereo not drawn)	-	-
Cn1nc(C(=O)NCc2ccc(F)cc2)c2c1CCN(C(=O)c1ccco1)C2	-	-
COc1ccc(-n2nc3c(c2NC(=O)c2cccc(Br)c2)CSC3)cc1	-	100
CCOc1cccc(-c2nc(C(=O)Nc3ccccc3F)cs2)c1	-	-
OC[C@@H]1[C@@H](c2ccc(Cl)cc2)C(c2ccc(F)cc2)=NN1c1ccccc1	72	-
COc1ccc(N2COc3ccc4c(c3C2)OC(=Cc2ccc(OC)c(OC)c2)C4=O)cc1	-	-
COc1ccc(Cl)cc1Nc1nc(-c2sc(N)nc2C)cs1	82	-
COc1ccc(-c2csc(Nc3ccc(NC(C)=O)cc3)n2)cc1	60	-
Cc1cc(C)c(S(=O)(=O)N2CCC(c3noc(-c4ccccc4)n3)CC2)c(C)c1	100	-
O=C1NC(=O)N(c2ccc(Br)cc2)C(=O)/C1=C/c1ccc(N2CCOCC2)o1	-	-
O=c1[nH]c2c(s1)C1c3ccccc3OC3CCCC(S2)C31 (stereo not drawn)	52	-

Bioassay records as filed in PubChem BioAssay.
